Among the test systems are PAK1; PAK2; PAK3; PAK4; PAK6; PAK7; PDGFRA.
What all share (settings): Compound Concentration (nM):1000
For the next assay, the system named is T1, PCTK1.
T1 construct: gene CDK16

In another assay the test system is T2, PCTK2.
T2 construct: gene CDK17

Another assay has as its system T3, PCTK3.
T3 construct: gene CDK18

Here are results for 20 molecules from publication PMC7826789 (International Journal of Molecular Sciences, 2021).
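Further: KINOMEscan scanMAX binding as percent activity remaining versus control; lower means stronger binding.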

With `COc1ccc(COc2ccc(Cc3cnc(N)nc3N)cc2OC)cc1` [GW632580X], the “Percent Control” value with PAK1 is 100%; in the assay on PAK2 it was 100%; in the assay with PAK3, 62%; with PAK4 it was 100%; with PAK6 it was 92%; in the assay with PAK7, 100%. The “Percent Control” value in the assay on PCTK1 is recorded as 84%; in the assay on PCTK2 it was 100%; in the assay on PCTK3, 73%; with PDGFRA, 91%.
For `CCS(=O)(=O)c1ccc(OC)c(Nc2ncc(-c3cccc(F)c3)o2)c1` [GW621970X], the “Percent Control” value in the assay with PAK1, in the assay with PAK2, in the assay on PAK3, with PAK4, in the assay on PAK6 and with PAK7 was 100% in each case. Further, the “Percent Control” value in the assay with PCTK1 worked out at 100%; with PCTK2, 100%; in the assay on PCTK3, 81%; in the assay on PDGFRA it was 49%.
On to `CCc1ccc(Oc2nccc(-c3c(-c4ccc(F)cc4)ncn3C3CCNCC3)n2)cc1` [SB-242719], for which the “Percent Control” value was 100% with PAK1; 100% in the assay with PAK2; 71% in the assay with PAK3; 100% with PAK4; 82% with PAK6; 98% with PAK7. The “Percent Control” value was 87% in the assay with PCTK1, 100% with PCTK2, 94% with PCTK3 and 100% with PDGFRA.
On to `Cl.O=S1CCN(Cc2ccc(-c3ccc4ncnc(Nc5ccc(OCc6ccccc6)c(F)c5)c4c3)o2)CC1` [GW576924A], for which the “Percent Control” value with PAK1 is 100%; in the assay with PAK2 it was 100%; with PAK3, 78%; in the assay on PAK4, 100%; with PAK6 it was 100%; with PAK7, 100%. In addition, the “Percent Control” value in the assay on PCTK1 is on record as 100%; in the assay with PCTK2, 100%; in the assay with PCTK3 it was 100%; in the assay on PDGFRA, 84%.
As to `COc1cc2ncnc(Nc3ccc4c(cnn4Cc4ccccc4)c3)c2cc1OC.Cl` [GW282449A], the “Percent Control” value is 100% in the assay with PAK1; 100% with PAK2; 30% in the assay on PAK3; 100% with PAK4; 100% with PAK6; 100% with PAK7. In addition, the “Percent Control” value amounted to 100% in the assay with PCTK1, 100% in the assay on PCTK2, 100% in the assay on PCTK3 and 83% with PDGFRA.
Take `COc1cc(C=NNc2ncnc3c2cnn3-c2ccccc2)ccc1O` [GW513184X]: the “Percent Control” value is 100% in the assay with PAK1; 100% in the assay on PAK2; 50% with PAK3; 100% in the assay on PAK4; 100% with PAK6; 100% with PAK7. The “Percent Control” value with PCTK1 worked out at 29%; in the assay on PCTK2, 38%; with PCTK3 it was 84%; in the assay on PDGFRA it was 63%.
For `NS(=O)(=O)c1ccc(N/N=C2\C(=O)Nc3ccc(-c4cnco4)cc32)cc1` [GW276655], the “Percent Control” value was 87% in the assay with PAK1; 82% in the assay on PAK2; 100% in the assay on PAK3; 95% in the assay with PAK4; 76% with PAK6; 88% with PAK7. Further, the “Percent Control” value in the assay on PCTK1 is recorded as 1.4%; with PCTK2, 76%; with PCTK3, 100%; with PDGFRA, 79%.
As to `COc1ccccc1-c1cc(/C=C2\C(=O)Nc3ncc(Br)cc32)cc(Br)c1O` [GW442130X], the “Percent Control” value is 100% in the assay on PAK1; 100% with PAK2; 67% in the assay with PAK3; 100% in the assay on PAK4; 100% in the assay with PAK6; 98% in the assay with PAK7. The “Percent Control” value with PCTK1 is 79%; in the assay on PCTK2 it was 100%; in the assay on PCTK3 it was 100%; in the assay with PDGFRA, 71%.
For the molecule `NS(=O)(=O)c1ccc(Nc2ncc(-c3ccccc3)o2)cc1` [GW572399X], the “Percent Control” value in the assay on PAK1 was 100%; with PAK2 it was 100%; in the assay on PAK3 it was 86%; in the assay with PAK4, 100%; in the assay with PAK6, 87%; in the assay with PAK7 it was 100%. The “Percent Control” value in the assay on PCTK1 is 3.8%; with PCTK2 it was 100%; with PCTK3, 100%; in the assay with PDGFRA, 8.8%.
Regarding `COc1ccc2c(-c3ccnc(Nc4cccc(OC(F)(F)F)c4)n3)cnn2n1` [GW810372X], the “Percent Control” value with PAK1 was 100%; in the assay on PAK2 it was 100%; in the assay on PAK3 it was 100%; in the assay on PAK4, 100%; in the assay on PAK6, 96%; in the assay with PAK7 it was 100%. Further, the “Percent Control” value stood at 100% with PCTK1, 100% in the assay with PCTK2, 99% in the assay on PCTK3 and 87% with PDGFRA.
As for `Cl.c1ccc(Cc2nc3ccc(Nc4ncnc5ccccc45)cc3[nH]2)cc1` [GR269666A], the “Percent Control” value with PAK1, in the assay with PAK2, in the assay on PAK3, in the assay on PAK4, in the assay with PAK6 and in the assay on PAK7 was 100% throughout. The “Percent Control” value with PCTK1 is listed as 100%; in the assay with PCTK2, 100%; in the assay with PCTK3, 100%; in the assay on PDGFRA it was 49%.
`COc1cc(C)c(N(C)C(=O)CN(C)C)cc1Nc1nc(Nc2cccc(F)c2C(N)=O)c2cc[nH]c2n1` [GSK2219385]: the “Percent Control” value is 100% in the assay with PAK1; 74% in the assay on PAK2; 100% with PAK3; 100% in the assay with PAK4; 96% in the assay with PAK6; 82% in the assay on PAK7. Further, the “Percent Control” value in the assay with PCTK1 worked out at 79%; in the assay with PCTK2, 100%; with PCTK3, 100%; with PDGFRA it was 100%.
Consider `COc1cc(N2CCN(C(C)C)CC2)ccc1Nc1nc(Nc2ccc(F)cc2C(=O)NC[C@@H](O)CO)c2cc[nH]c2n1` [GSK1392956A], for which the “Percent Control” value is 100% with PAK1; 100% with PAK2; 100% in the assay on PAK3; 100% with PAK4; 89% in the assay with PAK6; 67% in the assay with PAK7. Also, the “Percent Control” value in the assay on PCTK1 was 82%; in the assay with PCTK2, 100%; with PCTK3, 100%; in the assay with PDGFRA it was 91%.
Take `NS(=O)(=O)c1ccc(N/N=C2\C(=O)Nc3ccc(Cl)cc32)cc1` [GW280670X]: the “Percent Control” value in the assay with PAK1, with PAK2, in the assay with PAK3, in the assay on PAK4, in the assay on PAK6 and in the assay on PAK7 was 100% throughout. In addition, the “Percent Control” value amounted to 26% in the assay on PCTK1, 100% in the assay on PCTK2, 100% in the assay with PCTK3 and 28% with PDGFRA.
For the molecule `Cl.O=C(O[C@H]1CN[C@H](C#Cc2cc3ncnc(Nc4ccc5c(cnn5Cc5ccccc5)c4)c3s2)C1)N1CCOCC1` [GSK200398A], the “Percent Control” value is 100% in the assay on PAK1; 100% in the assay with PAK2; 63% in the assay with PAK3; 100% with PAK4; 100% in the assay with PAK6; 89% in the assay with PAK7. For the same molecule, the “Percent Control” value with PCTK1 came out at 83%; in the assay with PCTK2, 96%; with PCTK3, 100%; in the assay on PDGFRA, 83%.
In the case of `C[C@@H](Oc1cc(-n2cnc3ccc(OC4CCN(C)CC4)cc32)sc1C(N)=O)c1ccccc1Cl` [GSK579289A], the “Percent Control” value in the assay on PAK1 was 100%; in the assay with PAK2, 84%; in the assay on PAK3 it was 0%; with PAK4, 100%; in the assay with PAK6, 75%; in the assay on PAK7, 74%. The “Percent Control” value in the assay with PCTK1 stood at 94%; with PCTK2 it was 94%; in the assay with PCTK3, 86%; with PDGFRA, 54%.
With `COC(=O)Nc1nc2ccc(Oc3ccc(NC(=O)Nc4cc(C(F)(F)F)ccc4F)cc3)cc2s1.Cl` [GW693917A], the “Percent Control” value in the assay with PAK1 was 100%; in the assay with PAK2 it was 100%; in the assay with PAK3 it was 43%; in the assay with PAK4, 100%; in the assay with PAK6, 82%; with PAK7 it was 91%. Moreover, the “Percent Control” value is given as 74% in the assay with PCTK1, 72% with PCTK2, 78% in the assay with PCTK3 and 11% in the assay with PDGFRA.
As to `COc1cc2ncn(-c3cc(O[C@H](C)c4ccccc4Cl)c(C(N)=O)s3)c2cc1OC` [GSK237701A], the “Percent Control” value in the assay on PAK1 is 98%; with PAK2, 93%; with PAK3 it was 7.6%; in the assay on PAK4, 93%; in the assay with PAK6 it was 88%; with PAK7, 100%. Besides, the “Percent Control” value turned out to be 90% in the assay on PCTK1, 100% in the assay on PCTK2, 100% in the assay on PCTK3 and 24% in the assay on PDGFRA.
As for `CCn1c(-c2nonc2N)nc2c(C#CC(C)(C)O)nc(OCCNC)cc21.Cl` [GSK949675], the “Percent Control” value is 100% in the assay with PAK1; 52% in the assay with PAK2; 100% in the assay with PAK3; 75% with PAK4; 60% in the assay on PAK6; 46% in the assay with PAK7. The “Percent Control” value with PCTK1 was 82%; with PCTK2, 100%; with PCTK3, 100%; with PDGFRA, 100%.
In the case of `CN(C)CCNC(=O)Nc1ccc(N(C)c2ccnc(Nc3ccc(CS(C)(=O)=O)cc3)n2)cc1.Cl` [GW830900A], the “Percent Control” value with PAK1 was 99%; with PAK2 it was 79%; in the assay on PAK3, 2.1%; in the assay on PAK4, 71%; with PAK6 it was 90%; in the assay on PAK7 it was 71%. In addition, the “Percent Control” value came to 100% in the assay with PCTK1, 100% with PCTK2, 100% in the assay on PCTK3 and 2% in the assay with PDGFRA.
